Compounds with a hit are over-represented: about 19% of the library has one in this group of screens.
TDP1 cell CPT: growth inhibition of DT40 Tdp1-/-;hTDP1 cells with camptothecin (screen for TDP1 inhibitors) | Potency, µM (highest dose often 46.2 µM), inactives show at the top dose activity change, negative = growth inhibition, hits mostly inhibitors | chicken DT40 Tdp1-/-;hTDP1 cells + 20 nM CPT, ATP luminescence, 48 h | hit rate 12% among 420,000; note: potency is the fitted concentration of half-maximal effect; nearly all actives have a fitted effect of over 55% in size
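Cell growth measured by CellTiter-Glo luminescence after a minimum 48 h, 37 C compound exposure with 20 nM CPT in Tdp1-knockout DT40 cells stably expressing hTDP1, seeded 400/well; qHTS titration format.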
DT40 TDP1 no CPT: qHTS for Inhibitors of human tyrosyl-DNA phosphodiesterase 1 (TDP1): qHTS in cells in absence of CPT; AID 686978, 2013; Potency, µM (doses to about 46.2 µM), for the others: at the top dose activity change, negative = growth inhibition, hits mostly inhibitors; DT40 Tdp1-/- hTDP1 cells, no CPT, ATP luminescence, 48 h; hit rate 15% among 420,000; note: potency is the fitted concentration of half-maximal effect; nearly all actives have a fitted effect of over 55% in size
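Readout: luminescence from CellTiter-Glo after 30 min in the dark at RT. Cells: DT40 Tdp1-/- with stable hTDP1, 400/well. Exposure: compounds alone, ≥48 hr, 37 °C.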
HT1080 IDH1KD tx: toxicity to HT-1080 IDH1 knockdown cells (counter line). HT-1080 IDH1 knockdown viability, ATP luminescence, 48 h. Potency, µM (top dose mostly 46.1 µM), for inactives: top-dose activity, negative = toxicity, most hits filed as cytotoxic. hit rate 2% among 360,000. AID 686971;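 note: potency is the fitted concentration of half-maximal effect; 0% = DMSO wells and -100% = cell-free medium wells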
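% activity derives from luminescence (CellTiter-Glo), normalised to DMSO and no-cell wells. HT-1080-IDH1KD cells, 750/well, had 48 h compound exposure at 37 °C.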
IL-1B inflam inh: blocks inflammasome-driven IL-1 beta release. THP-1 LPS/ATP IL-1B secretion, AlphaLISA, 16 h; stronger effect = lower value. activity change, % at 57.5 µM. hit rate 4.7% among 360,000; in the data active = activity change below about -50%; inconclusive = mostly about -30% to -49%
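Secreted IL-1B measured by AlphaLISA bead assay after 16 h compound exposure of THP-1 cells; compounds (final up to 57.5 uM) added 1 h before LPS (250 ng/mL) and ATP (1.25 mM) stimulation; lower signal means less secretion.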
HT1080NT lethal: kills 2HG-producing HT-1080-NT fibrosarcoma cells; HT-1080-NT fibrosarcoma viability, CellTiter-Glo ATP luminescence, 48 h; hit rate 1.6% among 360,000; Potency, µM (doses to about 46.1 µM), for inactives: at the highest dose activity, negative = less viability, most hits filed as cytotoxic;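 note: NT is the 2HG producing partner of a matched IDH1 knockdown line; potency is the fitted concentration of half-maximal effect; 0% = DMSO-treated cells and -100% = media-only wells without cells; nearly all actives have a fitted effect of over 55% in size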
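Viability by CellTiter-Glo luminescence after 48 h compound exposure at 37C of HT-1080-NT cells (750/well, RPMI, 5% FBS). % activity scaled between DMSO wells and medium-only wells, then curve-fitted and categorized by curve class.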
Numbers without * were called inactive; u = inconclusive; x = not tested or not shown; [ ] = another dose, or the depositor's remark. Unless noted, calls come from the whole dose curve; as a rule, active = well fitted curve in the direction sought with a large enough effect; inconclusive = small, poorly fitted or top-dose-only effect, or another doubt; inactive = no such curve, though single readings can be large; an effect the other way counts as inactive or inconclusive. Unless noted, % is set by controls: 0 for no effect and ±100 for the full control effect.

SMILES	TDP1 cell CPT	DT40 TDP1 no CPT	HT1080 IDH1KD tx	IL-1B inflam inh	HT1080NT lethal
Cc1ccccc1-c1cncnc1NCCN1CCOCC1	2.9µM*	3.3µM*	x	x	x
COc1ccc(N=C(C)C2=C(O)c3ccccc3C2=O)cc1	23µM*	u	-2%	1	6%
CCOc1ccccc1CNc1ncnc2onc(-c3ccc(F)cc3)c12	16µM*	23µM*	x	x	x
CCOc1ccccc1C(=O)Oc1c(S(=O)(=O)c2ccc(C)cc2)c(C)nn1-c1ccccc1	10µM*	21µM*	x	x	x
O=c1c2sccc2n(Cc2cc(=O)n3ccccc3n2)c(=O)n1-c1cccc(C(F)(F)F)c1	-5%	-8%	x	x	x
COc1cccc(CNC(=O)c2cccc(N3CCCS3(=O)=O)c2)c1	-30%	-23%	x	x	x
O=C(c1ccc(F)cc1F)N1CCC(c2noc(-c3ccc(S(=O)(=O)N4CCCC4)cc3)n2)CC1	-1%	u	x	x	x
COc1ccc(S(=O)(=O)Cc2ccc(C(=O)N3CCN(c4ccccc4)CC3)o2)cc1	-28%	-26%	-4%	4	8%
COc1cccc(CNC(=O)c2c(C)nn(-c3cccc(C)c3)c2-n2cccc2)c1	u	15µM*	x	x	x
Cc1cc(/C=N/n2cnnc2)c(C)n1-c1ccccc1	-25%	-10%	3%	25	-1%
COc1ccc(NC(=O)Cn2nnc(C(=O)NCc3ccc4c(c3)OCO4)c2N)cc1	-4%	-11%	-29%	-5	-21%
CCc1nnc(NC(=O)c2nc(S(C)(=O)=O)ncc2Cl)s1	5.8µM*	9.2µM*	x	x	x
Cc1ccccc1OCc1nnc(SCc2cc(=O)c3ccccc3[nH]2)n1C	13µM*	15µM*	x	x	x
CC(=O)NC(c1ccc(F)c(F)c1)c1nc(-c2cc3ccccc3o2)cs1 (stereo unspecified)	-4%	u	1%	-22	4%
N#C/C(=C\c1ccncc1)c1nc2ccccc2[nH]1	u	u	-1%	-64*	-23%
Cc1csc(NC(=O)CSc2nc(C(C)C)nc3ccccc23)n1	u	12µM*	-25%	-96*	u
O=C(O)COc1nn(Cc2ccccc2)c2ccccc12	2%	-17%	x	x	x
[O-][n+]1c(/C=C/c2ccccc2)ccc2ccccc21	21µM*	16µM*	-17%	-10	-15%
CCC1CN(CCNC(=O)c2cc(C)nn2CC)Cc2cc(OC)ccc2O1 (stereo unspecified)	-3%[9.04 µM]	u	x	x	x
C=CCn1c(N)c(C(=O)Nc2ccccc2)c2nc3ccccc3nc21	-10%	u	-13%	-62*	2%
O=C(N/N=C/c1ccncc1)c1nc(-c2ccccc2)n2c1CCCCC2	7.3µM*	7.3µM*	-5%	u	2%
CC1COC(Cn2c3ccccc3c3ccccc32)O1 (stereo unspecified)	u	18µM*	u	3	u
CCOC(=O)c1c(-c2ccccc2)oc2ccc(OC(C)=O)cc12	6%	-13%	0%	-8	u
Cc1ccc(-n2ncc3c(NCC4CCCO4)ncnc32)c(C)c1 (stereo unspecified)	u	u	0%	-6	5%
O=C(c1cccc([N+](=O)[O-])c1)N1CCN(c2ncccn2)CC1	2%	-7%	0%	1	0%
CCOc1ccc(NC(=O)CN(C)C(=O)C2CCN(C(=O)c3ccc(Cl)cc3)CC2)cc1OCC	-6%	-11%	-6%	-51*	0%
Cc1ccccc1CN1CCN(S(=O)(=O)c2ccc(F)cc2)CC1	u	u	1%	-4	-3%
COc1cccc(CNC(=O)c2ccc(NC(=O)N3CCCCc4ccccc43)cc2)c1OC	u	16µM*	x	x	x
O=C(c1ccccc1)N1c2nc(-c3ccco3)nn2C2(CCCCC2)[C@@H]2CCCC[C@@H]21	-4%	2%	x	x	x
CN(C)c1ccc(CNC(=O)c2cnc3sc(N4CCOCC4)nn3c2=O)cc1	-29%	1%	x	x	x

Compound activity: PubChem BioAssay, National Center for Advancing Translational Sciences (NCATS)
